Our source for the composite z-score and z-score values is PubChem BioAssay.

Experiment [1] can be described thus: binders of probe aFSTL3 on microarray, primary screen, stem cell growth factor project, biochemical, small-molecule microarray, fluorescence 635/667 (AID 1064).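 Further: measures binding of the biotinylated anti-FSTL3 antibody to printed compounds.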 Particulars: higher = more signal.
Experiment [2] can be described thus: binders from COS7 lysate, DM2A8 probe, primary screen, torsin A project, cell lysate, small-molecule microarray, fluorescence 635/667 (AID 1065). As to conditions: higher = more signal, COS7 lysate expressing mutant human TOR1A.
Experiment [3] can be described thus: binders of probe aFGF2 on microarray, primary screen, stem cell growth factor project, biochemical, small-molecule microarray, fluorescence 635/667 (AID 1067).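 Further: measures binding of biotinylated aFGF2 protein to printed compounds on slides; z-score merges feature fluorescence and signal-to-noise across triplicate slides.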 As to conditions: higher = more signal.
Experiment [4] can be described thus: binders of probe aFGF10 on microarray, primary screen, stem cell growth factor project, biochemical, small-molecule microarray, fluorescence 635/667 (AID 1071).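 Further: score merges 667 nm spot intensity and signal to noise from triplicate slides.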 Particulars: higher = more signal.
The target of experiment [5] is Neurogenic locus notch homolog protein 2 (Homo sapiens) (UniProt Q04721). The experiment in a line: Notch2 binders on small-molecule microarrays, primary screen, biochemical, small-molecule microarray, 635 nm fluorescence, stem cell growth factors (AID 1073). As to conditions: Notch2 binding, higher = more signal.
Experiment [6] deals with Pro-neuregulin-1, membrane-bound isoform (Homo sapiens) (UniProt Q02297). The experiment in a line: NRG1 binders on small-molecule microarrays, primary screen, psychiatric disease protein project, biochemical, small-molecule microarray, fluorescence 635/667 (AID 1075).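 Further: score combines 667 nm spot fluorescence with signal to noise.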 Particulars: NRG1 binding, 635 nm fluorescence, higher = more signal.
The subject of experiment [7] is Neuregulin-1 EGF-like domain. The experiment is described as follows: binders of neuregulin-1 EGF-like domain, primary screen, biochemical, small-molecule microarray, 635 nm fluorescence (AID 1081).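 Further: binding of the protein to compounds printed on small-molecule microarray slides.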 As to conditions: small-molecule microarray binding, higher = more signal.
A short description of experiment [8]: FRG1 promoter luciferase signal modulators, primary screen, FRG1 inhibition for FSHD, cell-based, C2C12 myotubes, firefly/Renilla luciferase, luminescence (AID 1084). As to conditions: higher = more signal, called active from +8 up or from −8 down.
Experiment [9] is described as follows: binders of probe aFST on microarray, primary screen, stem cell growth factor project, biochemical, small-molecule microarray, fluorescence 635/667 (AID 1086).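 Further: score merges 667 nm fluorescence with signal-to-noise of each printed compound spot.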 As to conditions: higher = more signal.
The nature of experiment [10]: binders of probe aHhip on microarray, primary screen, stem cell growth factor project, biochemical, small-molecule microarray, fluorescence 635/667 (AID 1087).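 Further: score merges spot fluorescence at 667nm with spot signal to noise ratio.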 As to conditions: higher = more signal.
Experiment [11] deals with PRMT1 (protein arginine N-methyltransferase 1). The experiment in a line: PRMT1 binders on small-molecule microarrays, primary screen, biochemical, small-molecule microarray, 635 nm fluorescence (AID 1088).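 Further: binding of Prmt1 protein to compounds spotted on small-molecule microarray slides.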 As to conditions: small-molecule microarray binding, higher = more signal.
Experiment [12] is described as follows: yeast growth modulation, basal conditions, primary screen, YJM789 clinical isolate, OD600, 24 h (AID 1089).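 Further: growth of clinical yeast isolate S. cerevisiae YJM 789 seeded 1000 cells per well; test concentration not given here.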 Particulars: S. cerevisiae YJM789 growth, higher = more signal, called active from +8 up or from −8 down.
Experiment [13] in a line: fission yeast growth modulation, primary screen, strain 972, OD600, 24 h, no modulator (AID 1090).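 Further: basal condition with compound alone and no growth modifier present; test concentration not given here.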 Particulars: S. pombe 972 growth, higher = more signal, called active from +8 up or from −8 down.
Experiment [14] in a line: S. cerevisiae growth modulation with rapamycin, primary screen, strain BY4716, OD600, 96 h (AID 1091). Further: test concentration not given here. As to conditions: higher = more signal, called active from +8 up or from −8 down.
Experiment [15] deals with Torsin-1A-interacting protein 2 (Homo sapiens) (UniProt Q8NFQ8). The experiment is described as follows: LULL1 binders on small-molecule microarray, primary screen, cell lysate, human LULL1 lysate, 635/667 nm fluorescence (AID 1092).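 Further: probe is lysate of COS7 cells overexpressing human LULL1; score merges per-feature 667 nm fluorescence with signal-to-noise.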 As to conditions: hLULL1 lysate binding, 635 nm fluorescence, higher = more signal.
The nature of experiment [16]: E. coli growth modulation, two-sided OD650, primary screen, E. coli filamentation project, strain DRC41, 24 h (AID 1093).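 Further: MC1000 strain lacking acrAB efflux and sulA so SOS filamentation is blocked; test concentration not given here.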 As to conditions: OD650, 24 h, higher = more signal, called active from +8 up or from −8 down.
A short description of experiment [17]: small-molecule microarray binders of probe aLefty2, primary screen, biochemical, biotinylated probe, 635/667 nm fluorescence (AID 1094).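 Further: score merges spot fluorescence near 667 nm with spot signal-to-noise ratio.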 Particulars: higher = more signal.
The subject of experiment [18] is Noggin (protein binding on small-molecule microarray). The experiment is described as follows: Noggin binders on small-molecule microarray, primary screen, biochemical, 635/667 nm fluorescence (AID 1095).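 Further: score merges 667 nm feature fluorescence with signal to noise over triplicate slides.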 Particulars: 635 nm fluorescence, higher = more signal.
The target in experiment [19] is Neurogenic locus notch homolog protein 3 (Homo sapiens) (UniProt Q9UM47). The experiment in a line: NOTCH3 binders on small-molecule microarray, primary screen, biochemical, 635/667 nm fluorescence (AID 1096). Particulars: NOTCH3 binding, 635 nm fluorescence, higher = more signal.
The nature of experiment [20]: small-molecule microarray binders of probe aEGFR, primary screen, biochemical, biotinylated probe, 635/667 nm fluorescence (AID 1097).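 Further: probe is a biotinylated anti-EGFR antibody binding compounds printed on slides; score combines fluorescence near 667 nm and signal to noise of each spot.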 As to conditions: higher = more signal.

Activity calls are given as the source filed them.

Sequence of Neurogenic locus notch homolog protein 3 (Homo sapiens) (Q9UM47 whole entry, looked up): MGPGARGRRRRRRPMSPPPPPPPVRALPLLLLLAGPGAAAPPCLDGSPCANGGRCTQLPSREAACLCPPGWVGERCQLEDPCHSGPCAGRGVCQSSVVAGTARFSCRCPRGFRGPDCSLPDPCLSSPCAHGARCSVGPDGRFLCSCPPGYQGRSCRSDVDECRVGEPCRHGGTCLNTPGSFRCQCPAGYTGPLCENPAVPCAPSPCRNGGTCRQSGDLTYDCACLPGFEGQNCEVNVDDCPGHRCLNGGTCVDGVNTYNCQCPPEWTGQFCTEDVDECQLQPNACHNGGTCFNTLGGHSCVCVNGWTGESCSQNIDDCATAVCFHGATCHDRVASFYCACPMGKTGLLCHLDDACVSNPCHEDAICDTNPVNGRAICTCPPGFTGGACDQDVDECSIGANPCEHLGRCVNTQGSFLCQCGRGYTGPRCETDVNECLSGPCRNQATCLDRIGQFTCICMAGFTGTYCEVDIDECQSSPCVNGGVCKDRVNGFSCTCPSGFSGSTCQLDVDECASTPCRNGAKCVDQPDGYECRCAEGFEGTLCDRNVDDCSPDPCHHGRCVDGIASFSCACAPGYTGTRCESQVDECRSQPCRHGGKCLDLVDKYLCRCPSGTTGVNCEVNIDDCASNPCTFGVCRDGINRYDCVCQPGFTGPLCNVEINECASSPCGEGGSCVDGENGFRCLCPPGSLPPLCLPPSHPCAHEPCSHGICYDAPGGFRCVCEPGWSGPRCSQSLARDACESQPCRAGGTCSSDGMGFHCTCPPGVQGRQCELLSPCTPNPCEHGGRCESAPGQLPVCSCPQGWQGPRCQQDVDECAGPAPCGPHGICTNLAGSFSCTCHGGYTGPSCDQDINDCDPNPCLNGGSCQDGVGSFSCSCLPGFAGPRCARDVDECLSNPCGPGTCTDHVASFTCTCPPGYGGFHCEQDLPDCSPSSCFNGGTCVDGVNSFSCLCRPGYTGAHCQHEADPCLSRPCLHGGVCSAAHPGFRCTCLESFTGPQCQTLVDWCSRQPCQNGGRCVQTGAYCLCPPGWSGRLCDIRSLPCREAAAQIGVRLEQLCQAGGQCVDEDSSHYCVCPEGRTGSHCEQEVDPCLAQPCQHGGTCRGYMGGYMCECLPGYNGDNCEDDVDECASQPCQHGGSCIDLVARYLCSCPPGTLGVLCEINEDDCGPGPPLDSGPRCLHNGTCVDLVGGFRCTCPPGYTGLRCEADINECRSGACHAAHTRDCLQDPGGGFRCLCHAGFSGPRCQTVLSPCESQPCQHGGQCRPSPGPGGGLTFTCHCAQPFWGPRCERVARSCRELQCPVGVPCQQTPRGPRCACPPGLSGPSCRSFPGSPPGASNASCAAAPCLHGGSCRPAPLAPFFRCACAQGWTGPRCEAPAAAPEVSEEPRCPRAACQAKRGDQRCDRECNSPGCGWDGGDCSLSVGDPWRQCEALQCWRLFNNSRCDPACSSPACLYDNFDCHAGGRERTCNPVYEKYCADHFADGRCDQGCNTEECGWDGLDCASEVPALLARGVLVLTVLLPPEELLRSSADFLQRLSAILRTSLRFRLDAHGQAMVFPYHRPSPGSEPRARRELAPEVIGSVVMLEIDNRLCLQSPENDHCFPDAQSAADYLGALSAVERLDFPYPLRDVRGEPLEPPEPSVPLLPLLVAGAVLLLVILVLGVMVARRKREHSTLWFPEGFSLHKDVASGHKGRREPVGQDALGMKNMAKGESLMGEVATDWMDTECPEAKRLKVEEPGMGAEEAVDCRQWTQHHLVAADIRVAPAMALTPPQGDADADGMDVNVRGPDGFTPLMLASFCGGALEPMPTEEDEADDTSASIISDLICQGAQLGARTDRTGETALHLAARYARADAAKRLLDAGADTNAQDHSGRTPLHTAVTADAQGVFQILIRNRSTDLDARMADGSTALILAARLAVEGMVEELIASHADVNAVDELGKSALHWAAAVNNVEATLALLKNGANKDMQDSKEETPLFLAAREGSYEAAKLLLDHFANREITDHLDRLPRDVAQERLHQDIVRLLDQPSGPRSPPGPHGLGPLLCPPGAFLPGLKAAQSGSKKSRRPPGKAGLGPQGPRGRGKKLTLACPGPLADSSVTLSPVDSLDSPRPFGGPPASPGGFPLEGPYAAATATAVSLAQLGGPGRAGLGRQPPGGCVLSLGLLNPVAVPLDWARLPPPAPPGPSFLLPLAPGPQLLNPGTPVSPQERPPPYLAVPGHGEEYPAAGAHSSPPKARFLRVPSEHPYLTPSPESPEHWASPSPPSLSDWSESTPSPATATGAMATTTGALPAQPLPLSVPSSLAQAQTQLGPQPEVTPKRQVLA
Sequence of Pro-neuregulin-1, membrane-bound isoform (Homo sapiens) (Q02297 whole entry, looked up, the tested form may be a part, canonical isoform): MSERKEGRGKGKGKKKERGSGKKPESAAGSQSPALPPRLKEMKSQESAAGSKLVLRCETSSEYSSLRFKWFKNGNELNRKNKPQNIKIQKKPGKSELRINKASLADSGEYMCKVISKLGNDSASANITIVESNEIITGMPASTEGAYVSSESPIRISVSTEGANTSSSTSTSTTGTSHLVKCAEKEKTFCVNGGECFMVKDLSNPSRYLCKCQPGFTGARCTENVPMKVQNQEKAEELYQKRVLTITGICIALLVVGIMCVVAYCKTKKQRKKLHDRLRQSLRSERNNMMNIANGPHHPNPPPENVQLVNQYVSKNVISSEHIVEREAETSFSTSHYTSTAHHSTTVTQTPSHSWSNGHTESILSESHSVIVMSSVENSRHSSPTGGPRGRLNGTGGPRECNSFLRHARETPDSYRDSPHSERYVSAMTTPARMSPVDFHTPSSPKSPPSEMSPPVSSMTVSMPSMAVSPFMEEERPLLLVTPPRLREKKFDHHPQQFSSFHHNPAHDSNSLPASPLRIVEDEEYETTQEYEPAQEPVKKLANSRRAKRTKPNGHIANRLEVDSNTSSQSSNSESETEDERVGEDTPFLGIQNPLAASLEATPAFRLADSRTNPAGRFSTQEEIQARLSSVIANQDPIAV
Sequence of Torsin-1A-interacting protein 2 (Homo sapiens) (Q8NFQ8 whole entry, looked up): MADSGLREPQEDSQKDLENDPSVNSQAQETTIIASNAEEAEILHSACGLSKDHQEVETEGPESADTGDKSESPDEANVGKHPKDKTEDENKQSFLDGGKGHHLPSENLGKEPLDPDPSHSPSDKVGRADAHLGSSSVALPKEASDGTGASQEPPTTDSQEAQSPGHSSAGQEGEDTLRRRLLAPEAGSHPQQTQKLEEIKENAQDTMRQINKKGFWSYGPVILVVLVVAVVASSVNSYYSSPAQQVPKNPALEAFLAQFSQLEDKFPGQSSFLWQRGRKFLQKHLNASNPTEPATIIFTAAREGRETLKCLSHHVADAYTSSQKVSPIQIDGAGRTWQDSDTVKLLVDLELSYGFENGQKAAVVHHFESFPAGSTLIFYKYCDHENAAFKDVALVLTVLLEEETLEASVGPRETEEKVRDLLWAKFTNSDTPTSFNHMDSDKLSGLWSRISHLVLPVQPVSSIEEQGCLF

For the molecule `CC(C)=CCCC(C)=CCON=C1C[C@@H](O)[C@@H](O)[C@@H]2[C@@H]3C(=O)N(Cc4ccc5c(c4)OCO5)C(=O)[C@@H]3CC[C@H]12`, the composite z-score in experiment [1] is -0.386; in experiment [2] it was -0.203; in experiment [3], -0.0687; in experiment [4], 0.584; in [5] it was 1.18; in experiment [6], 0.78. Moreover, the composite z-score in [7] is 0.615; in experiment [9], 0.416; in [10], -0.272; in experiment [11], 1.44; in [15], 1.93; in experiment [17], -0.166. The composite z-score was 0.564 in experiment [18], 0.907 in experiment [19] and -0.0271 in experiment [20]. For the same molecule, the z-score in [8] is 0.34 (inactive); in experiment [12], 0.329 (inactive); in experiment [13] it was 0.197 (inactive); in experiment [14], -0.251 (inactive); in experiment [16], 0.103 (inactive).

In the case of `C[C@H]1CC[C@H]2C(=O)O[C@H](CO)CN2[C@@H]1c1ccc(Br)cc1`, the composite z-score in experiment [1] was -0.334; in [2], 0.544; in [3], -0.166; in experiment [4] it was 0.051; in experiment [5], -0.288; in experiment [6], -0.102. Besides, the composite z-score in experiment [7] is -0.238; in experiment [9], -0.148; in experiment [10] it was 0.2; in experiment [11] it was 0.995; in [15] it was 0.139; in [17] it was -0.141. Also, the composite z-score in experiment [18] was 0.417; in [19], -0.811; in [20] it was -0.0738. Further, the z-score in experiment [8] was 1.11 (inactive); in experiment [12] it was -1.57 (inactive); in [13], -16.2 (active); in experiment [14] it was -3.33 (inactive); in experiment [16], 1.88 (inactive).

With `CC(C)=NOC[C@@H](O)[C@H]1O[C@@H]2OC(C)(C)O[C@@H]2[C@H]1O`, the composite z-score in [1] is -0.732; in [2], 0.97; in experiment [3], 0.197; in [4], 0.502; in [5], 1.09; in experiment [6] it was 0.233. For the same molecule, the composite z-score is 0.457 in [7]; 0.548 in [9]; -0.191 in experiment [10]; 0.956 in [11]; 0.178 in experiment [15]; 0.19 in experiment [17]. Further, the results for the composite z-score in experiment [18], in [19] and in [20] were 0.625, 0.498 and 0.0727, respectively. Besides, the z-score in experiment [8] is -0.476 (inactive); in experiment [12], 0.51 (inactive); in experiment [13] it was 0.0819 (inactive); in experiment [14], 0.243 (inactive); in experiment [16], 0.132 (inactive).

For `CCOC(=O)[C@H](CC(C)C)NC(=O)CCC1CC(OC(=O)NCCc2ccc(F)cc2)CC2(CCCC(COC(=O)NCCOC)O2)O1` (stereo not given in full), the composite z-score was 0.12 in [1]; 0.305 in [2]; -0.043 in experiment [3]; 0.862 in experiment [4]; 1.15 in experiment [5]; 0.32 in experiment [6]. For the same molecule, the composite z-score was 1.13 in experiment [7]; 0.158 in experiment [9]; 0.0092 in [10]; 1.41 in [11]; 1.7 in experiment [15]; -0.025 in experiment [17]. For the same molecule, the composite z-score in experiment [18] is 0.382; in experiment [19], 0.998; in [20], -0.0975. The z-score was 1.44 (inactive) in [8]; 0.513 (inactive) in experiment [12]; 1.13 (inactive) in experiment [13]; 1.5 (inactive) in experiment [14]; -1.02 (inactive) in experiment [16].

On to `CCOC(=O)[C@H](CC(C)C)NC(=O)CCC1CC(OC(=O)NCc2ccc3c(c2)OCO3)CC2(CCCC(COC(=O)NCCC(C)C)O2)O1` (stereo not given in full), for which the composite z-score in [1] was -0.495; in experiment [2] it was -0.146; in experiment [3], -0.119; in experiment [4] it was 0.01; in experiment [5] it was -0.195; in experiment [6], 0.169. The composite z-score is 0.312 in [7]; -0.11 in experiment [9]; -0.291 in [10]; 0.145 in experiment [11]; -0.222 in [15]; -0.193 in [17]. Moreover, the figures for the composite z-score in experiment [18], in experiment [19] and in experiment [20] were 0.482, 0.24 and -0.0828, respectively. Besides, the z-score in [8] was 1.38 (inactive); in experiment [12] it was 0.138 (inactive); in experiment [13] it was 0.991 (inactive); in experiment [14], -0.511 (inactive); in experiment [16], 0.796 (inactive).
